These results are taken from PubChem BioAssay (NCI).

Compounds without any hit were thinned out: in the full panel of roughly 83,000, 20% have a hit.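 Note: values are percent growth. 100 is the growth of untreated cells, values between 100 and 0 indicate rising inhibition; between -100 and 0 indicates cell death.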 Values without a mark were called inactive. Active and inactive are the calls of the source. The calls were made as follows: active = growth percent below 10; inactive = the rest.

For the test, the system named is MDA-MB-468 breast. Put plainly: NCI-60 one-dose screen, 48 h (100 = growth as untreated, 0 = no growth, -100 = all killed). Conditions: 10 µM unless noted.
Turning to `CC(=O)N1CCN(c2ccc(OCC3CO[C@](Cn4ccnc4)(c4ccc(Cl)cc4Cl)O3)cc2)CC1` (stereo not given in full), the growth is 26.5%. Then `COC(=O)[C@]12CC[C@@H](C)[C@H](C)[C@@H]1C1=CC[C@@H]3[C@@]4(C)C[C@@H](O)[C@H](O)[C@@](C)(CO)[C@@H]4[C@H](O)C[C@@]3(C)[C@]1(C)CC2`, with -53% (active).

As to `Fc1ccc(NC(=S)c2ccccc2)cc1`, the growth is 97.5%.

Consider `O=c1c2cccc(Cl)c2sc2c(NCCCNCCO)nc3ccccc3c12`, for which the growth is -19.5% (active). Then `O=Cc1ccc([N+](=O)[O-])s1`, with 103%; and `COc1cc(/C=C/C(=O)Nc2cccnc2Nc2cc(OC)c(OC)c(OC)c2)cc(OC)c1OC`, with 99.8%.

As for `NS(=O)(=O)c1ccc(NC(=O)/C(=C\c2ccc(Cl)cc2Cl)NC(=O)c2ccccc2)cc1`, the growth was 110%. Turning to `Cc1ccc(Nc2nc(N)nc(Nc3ccc4ccccc4c3)n2)cc1`, the growth is 20.2%. Then `CC1(C)N=C(N)N=C(N)N1c1ccc(CCCCc2ccccc2)c(Cl)c1`, with -20.8% (active); and `COc1ccc(C(=O)c2cc(OC)c(C)c(OC)c2)cc1OC(=O)CCl`, with 38.3%. In the case of `O=[N+]([O-])c1c(S(=O)(=O)O)cc2cc(S(=O)(=O)O)ccc2c1[N+](=O)[O-]` it was 111%; in that of `Cc1ccc(F)cc1NC(=O)c1cc(Cl)ccc1Nc1ccccc1`, 61.8%; in that of `Cc1ccc(NC(=O)c2ccc(CN3CCN(C)CC3)cc2)cc1Oc1ccc(-c2[nH]nc3ncnc(N)c23)cc1`, 59.3%. For `CCc1ccc(NC(=O)N[C@@H](Cc2cccc(C)c2)C(=O)N[C@@H]2C(=O)N3CCC[C@H]3C(=O)N3CCCC[C@H]3C(=O)N[C@@H](CO)C(=O)N3C[C@H](C)C[C@H]3C(=O)O[C@H]2C)c(F)c1`, the growth is -14.2% (active). Take `CCOC(=O)c1c(Nc2nc3ccccc3s2)sc2c1CCC(=O)C2`: the growth was 94.8%.

Take `CSc1nc2ccc(C)cc2cc1/C=C1/C=C(c2ccccc2)NC1=O`: the growth was 49.1%. Then `COc1ccc(CN2C(=O)/C(=C\C(=O)c3ccc(OCCN4CCCC4)cc3)c3ccccc32)cc1`, with 49.3%; and `COc1ccc(-c2nn(-c3ccc(NC(=O)Nc4ccc(Cl)c(C(F)(F)F)c4)cc3)cc2-c2ccncc2)cc1Cl`, with -46.4% (active).

As to `N#C/C(=C\c1cccc2c1OCO2)C(=O)Nc1sc2c(c1C#N)CCCC2`, the growth is 100%. Then `CCCCNC(=O)c1ccccc1C`, with 82.3%. For the molecule `CC(=O)c1nc(Nc2ccc(C)cc2)sc1C`, the growth is 93.1%. Take `Oc1ccc2c(=S)cc(-c3ccc(Br)cc3)oc2c1O`: the growth is -2.5% (active).

With `N#C/C(=C\c1ccc(-c2cccc(C(F)(F)F)c2)o1)c1nc(-c2ccco2)cs1`, the growth was -37% (active). In the case of `CCC1CCCCN1C(=S)N/N=C(\C)c1ccccn1` (stereo not given) it was -2.96% (active); in that of `O=C(NCCCCCCNC(=O)OCc1ccc2c(Cl)cc(Cl)c(O)c2n1)OCc1ccc2c(Cl)cc(Cl)c(O)c2n1`, -62.7% (active).
